SMILES strings stand for the structures.

In PubChem BioAssay one finds z-score data, which are given here for 11 compounds.

The experiment is described as follows: MM1S cell viability effects, profiling panel, calcein-AM fluorescence, 48 h, basal (AID 1165).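 Also: viability of MM1S multiple myeloma cells under basal unstimulated conditions; test concentration not given here.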 The following applies: higher = more signal.
`COc1ccc([Si](C)(C)[C@@H]2[C@@H](CCn3cc([C@H](O)c4ccccc4)nn3)O[C@]3(C(=O)N(c4ccccc4)c4ccccc43)[C@H]2C)cc1`: the z-score was -1.18.
As to `CCN(CC)c1ccc(N2CC=CC34O[C@@H]5C=CCCOC(=O)C5[C@H]3C(=O)N(CCO)[C@@H]4C2=O)cc1` (stereo partly specified), the z-score was 0.766.
`COc1ccc([Si](C)(C)[C@H]2[C@H](CCO)O[C@@]3(C(=O)N(Cc4ccc(N5C(=O)c6ccccc6Oc6ccccc65)cc4)c4ccccc43)[C@@H]2C)cc1`: the z-score was -2.79.
`CC(C)CNC(=O)[C@@]1(C)c2ccccc2C(=O)N(Cc2cc(C(F)(F)F)cc(C(F)(F)F)c2)[C@H]1c1ccc(CO)cc1`: the z-score is -0.236.
To `[N-]=[N+]=NC[C@H](Cc1ccccc1)NC(=O)c1ccccc1` belongs 0.357.
Regarding `CN(C)C(=O)[C@]1(CCS(=O)(=O)c2ccccc2)N=C(c2ccc(OCCCO)cc2)O[C@@H]1c1ccccc1`, the z-score was -0.675.
As for `O=C(CS)NCCCCCNC(=O)[C@@H]1C[C@@H]2C(=O)N[C@@H](Cc3ccccc3)C(=O)N2[C@@H]1c1cccc(OCCO)c1`, the z-score was 0.57.
Consider `CN1C(=O)C2C=CC(C(O)c3ccc(F)cc3)N(NC(=O)OC(C)(C)C)C2C1=O` (stereo unspecified), for which the z-score was -2.82.
For `[N-]=[N+]=NCc1ccccc1[C@@H]1OC(c2ccc(OCCCO)cc2)=N[C@]1(Cc1ccccc1)C(=O)NCCN1CCOCC1`, the z-score is -0.887.
Regarding `[N-]=[N+]=Nc1ccccc1[C@@H]1OC(c2ccc(OCCCO)cc2)=N[C@]1(Cc1ccccc1)C(=O)NCc1ccccc1`, the z-score is -3.35.
With `CO[C@H]1O[C@H](CO)[C@@H](OC(=O)Nc2ccc(C#N)cc2)[C@@H]2OC(=O)[C@H](Cc3cccc(Br)c3)C/C=C/C[C@@H](Cc3cccc(Br)c3)C(=O)O[C@@H]12`, the z-score was -1.71.
